Measurements published in PubChem BioAssay (NCI).
The panel holds about 79,000 compounds, 15% with a hit somewhere; the sample as a whole holds those more often. Calls of active or inactive are those of the source. Cut-off read from the data, not from the text of the source: active = growth inhibition above about 70%; inactive = the rest.

Legend:
[1] = NCI Yeast Anticancer Drug Screen. Data for the rad50 strain (AID 155);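 note: 0% = growth of vehicle-only cultures of the same strain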; conditions: S. cerevisiae rad50 strain growth inhibition, hits give high values
How it was run: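 Relative growth inhibition (compound vs vehicle) was measured in yeast with a defined repair-gene alteration.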

[2] = NCI Yeast Anticancer Drug Screen. Data for the mec2-1 strain (AID 157); conditions: S. cerevisiae mec2-1 strain, hits give high values
How it was run: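 Each compound was tested on mec2-1 yeast, a strain altered in DNA damage repair or cell cycle control. Growth inhibition is reported relative to vehicle.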

[3] = NCI Yeast Anticancer Drug Screen. Data for the sgs1 mgt1 strain (AID 161);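 note: 0% = growth of cultures given vehicle only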; conditions: S. cerevisiae sgs1 mgt1 strain, hits give high values
How it was run: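 Inhibition of yeast growth, normalised to vehicle-treated controls, is reported for a strain bearing genetic alterations in DNA damage repair.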

[4] = NCI Yeast Anticancer Drug Screen. Data for the cln2 rad14 strain (AID 165);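 note: 0% = growth equal to vehicle treated cultures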; conditions: S. cerevisiae cln2 rad14 strain, hits give high values
How it was run: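 Test compounds were added to cln2 rad14 yeast cultures; inhibition of growth was then determined by comparison with vehicle treatment.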

[5] = NCI Yeast Anticancer Drug Screen. Data for the bub3 strain (AID 167); conditions: S. cerevisiae bub3 mutant strain, hits give high values
How it was run: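 Screening used yeast with an engineered genetic alteration affecting cell cycle control. Compound-exposed cultures were compared with vehicle cultures, and reduced growth was taken as inhibition.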

[6] = NCI Yeast Anticancer Drug Screen. Data for the mlh1 rad18 strain (AID 175); conditions: S. cerevisiae mlh1 rad18 strain growth inhibition, hits give high values
How it was run: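 Inhibition values reflect reduced growth of mutant yeast versus vehicle-treated controls following compound exposure; the mutations affect DNA damage repair.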

[7] = at 5.0 µM (retest, dose inferred, filed as 0.5)
[8] = at 50.0 µM (retest, dose inferred, filed as 5.0)

Measured: growth inhibition

CCCN(CCC)Cc1cc2c(cc1O)CC[C@@H]1[C@@H]2CC[C@]2(C)C(=O)CC[C@@H]12
active: [1]; [7] 98% | [1]; [8] 87% | [1]; at 50.0 µM 84% | [2]; [7] 100% | [2]; [8] 89% | [3]; [7] 100% | [3]; at 50.0 µM 80.1% | [5]; [7] 99% | [5]; [8] 89% | [6]; [7] 99% | [6]; [8] 94%
inactive: [2]; at 50.0 µM 51.8% | [3]; [8] 62% | [4]; [7] 52% | [4]; [8] 20% | [4]; at 50.0 µM 60.9% | [5]; at 50.0 µM 37.5% | [6]; at 50.0 µM 65.2%

O=C(OC1C2CCC2C2CC21)c1ccc([N+](=O)[O-])cc1[N+](=O)[O-] (stereo not given)
active: [1]; [8] 95% | [2]; [8] 99% | [3]; [8] 98% | [4]; [8] 99% | [5]; [8] 93% | [6]; [8] 98%
inactive: [1]; [7] 26% | [1]; at 50.0 µM 36% | [2]; [7] 14% | [2]; at 50.0 µM 37.5% | [3]; [7] 24% | [3]; at 50.0 µM 59.1% | [4]; [7] 6% | [4]; at 50.0 µM 39.5% | [5]; [7] -5% | [5]; at 50.0 µM 37.2% | [6]; [7] 25% | [6]; at 50.0 µM 62.9%

Cc1ccc(S(=O)(=O)Nn2c(S)c(C#N)c(-c3ccc(Cl)cc3)c(C#N)c2=O)cc1
active: [1]; [8] 73% | [2]; at 50.0 µM 75.2% | [3]; [8] 91% | [3]; at 50.0 µM 81.8% | [5]; [8] 79% | [6]; at 50.0 µM 73.8%
inactive: [1]; [7] 29% | [1]; at 50.0 µM 55.6% | [2]; [7] 17% | [2]; [8] 66% | [3]; [7] 19% | [4]; [7] 40% | [4]; [8] 56% | [4]; at 50.0 µM 32.4% | [5]; [7] 45% | [5]; at 50.0 µM 65.9% | [6]; [7] 24% | [6]; [8] 56%

N#Cc1cccc(C[P+](c2ccccc2)(c2ccccc2)c2ccccc2)c1
inactive: [1]; [7] 14% | [1]; [8] 45% | [2]; [7] -1% | [2]; [8] 22% | [2]; at 50.0 µM 46% | [3]; [7] 3% | [3]; [8] 38% | [4]; [7] 8% | [4]; [8] 6% | [4]; at 50.0 µM 42.9% | [5]; [7] 4% | [5]; [8] 32% | [5]; at 50.0 µM 45.8% | [6]; [7] 7% | [6]; [8] 30% | [6]; at 50.0 µM 56.8%
active: [1]; at 50.0 µM 78.3% | [3]; at 50.0 µM 75.8%

CC(C)(CN1CCCCC1)C(=O)CC(SCCS(=O)(=O)O)c1ccc(Cl)c(Cl)c1 (stereo not given)
active: [1]; [8] 97% | [1]; at 50.0 µM 95.8% | [2]; [8] 97% | [2]; at 50.0 µM 94% | [3]; [8] 95% | [3]; at 50.0 µM 97.4% | [4]; [8] 98% | [4]; at 50.0 µM 88.2% | [5]; [8] 99% | [5]; at 50.0 µM 98% | [6]; [8] 97% | [6]; at 50.0 µM 97%
inactive: [1]; [7] 62% | [2]; [7] 33% | [3]; [7] 33% | [4]; [7] 38% | [5]; [7] 58% | [6]; [7] 41%

Cc1cccc(/C=N/Nc2ccccn2)n1
inactive: [1]; [7] 22% | [1]; [8] 27% | [2]; [7] 17% | [2]; [8] 37% | [3]; [7] 20% | [3]; [8] 38% | [3]; at 50.0 µM 37.1% | [4]; [7] 17% | [4]; [8] 37% | [4]; at 50.0 µM 23.8% | [5]; [7] 15% | [5]; [8] 41% | [5]; at 50.0 µM 37.6% | [6]; [7] 21% | [6]; [8] 42%
active: [1]; at 50.0 µM 83% | [2]; at 50.0 µM 78.8% | [6]; at 50.0 µM 87.6%

O=c1[nH]c2c([N+](=O)[O-])cc(Cl)cc2nc1/C=C(\O)c1ccccn1
active: [6]; at 50.0 µM 79.2%
inactive: [1]; [7] 8% | [1]; [8] 61% | [1]; at 50.0 µM 51.8% | [2]; [7] -1% | [2]; [8] 26% | [2]; at 50.0 µM 5.8% | [3]; [7] 7% | [3]; [8] 41% | [3]; at 50.0 µM 49.2% | [4]; [7] 4% | [4]; [8] 52% | [4]; at 50.0 µM 37% | [5]; [7] 14% | [5]; [8] 27% | [5]; at 50.0 µM 12.1% | [6]; [7] 11% | [6]; [8] 46%

CCOC(=O)/C(C)=N/Nc1cc(Cl)ccc1O
inactive: [1]; [7] 0% | [1]; [8] 55% | [2]; [7] 4% | [2]; [8] 32% | [3]; [7] 4% | [3]; [8] 42% | [3]; at 50.0 µM 58% | [4]; [7] -62% | [4]; [8] 51% | [5]; [7] -6% | [5]; [8] -15% | [5]; at 50.0 µM 34.5% | [6]; [7] 7% | [6]; [8] 63%
active: [1]; at 50.0 µM 95.5% | [2]; at 50.0 µM 94% | [4]; at 50.0 µM 70.8% | [6]; at 50.0 µM 88.8%

Cc1ccc(N2CC(O)CN(c3ccc(C)cc3)CC(O)C2)cc1 (stereo not given)
inactive: [1]; [7] 0% | [1]; [8] 3% | [1]; at 50.0 µM 20.4% | [2]; [7] -7% | [2]; [8] -13% | [2]; at 50.0 µM 18.1% | [3]; [7] -29% | [3]; [8] 1% | [3]; at 50.0 µM 24.9% | [4]; [7] 6% | [4]; [8] -10% | [4]; at 50.0 µM 6.55% | [5]; [7] 3% | [5]; [8] 1% | [5]; at 50.0 µM 15.3% | [6]; [7] 33% | [6]; [8] 0% | [6]; at 50.0 µM 23.2%

Cc1ccc(/C=N/NC(N)=S)cc1C
inactive: [1]; [7] -6% | [1]; [8] 18% | [1]; at 50.0 µM 45.1% | [2]; [7] -4% | [2]; [8] 3% | [2]; at 50.0 µM 10.8% | [3]; [7] -5% | [3]; [8] 9% | [3]; at 50.0 µM 61.7% | [4]; [7] -12% | [4]; [8] -13% | [4]; at 50.0 µM -11.1% | [5]; [7] -4% | [5]; [8] -2% | [5]; at 50.0 µM 34.8% | [6]; [7] -6% | [6]; [8] 7% | [6]; at 50.0 µM 65.6%
